Laboratory results reported in PubChem BioAssay (NCATS).
Inconclusive results are not listed. Values without a mark were called inactive. The source made the active and inactive calls. Calls come from the whole dose curve; as a rule, active = well fitted curve in the direction sought with a large enough effect; inconclusive = small, poorly fitted or top-dose-only effect, or another doubt; inactive = no such curve, though single readings can be large; an effect the other way counts as inactive or inconclusive.

Legend:
[1] = biological target: Cellular tumor antigen p53 (Homo sapiens) (UniProt P04637); test: Primary qHTS for small molecule compounds that upregulate eGFP-tagged delta133p53alpha (in N-terminal) cells. (AID 2060322); details: NCI-H358 eGFP-delta133p53alpha fluorescence, 24 h; activation: active compounds read high; note: nearly all actives have a fitted effect of over 75% in size; note: potency is the fitted concentration of half-maximal effect;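 for activation: series mostly up to about 56 µM; 0% = DMSO vehicle and 100% = reference activator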
Chain of Cellular tumor antigen p53 (Homo sapiens) (P04637 whole entry, looked up): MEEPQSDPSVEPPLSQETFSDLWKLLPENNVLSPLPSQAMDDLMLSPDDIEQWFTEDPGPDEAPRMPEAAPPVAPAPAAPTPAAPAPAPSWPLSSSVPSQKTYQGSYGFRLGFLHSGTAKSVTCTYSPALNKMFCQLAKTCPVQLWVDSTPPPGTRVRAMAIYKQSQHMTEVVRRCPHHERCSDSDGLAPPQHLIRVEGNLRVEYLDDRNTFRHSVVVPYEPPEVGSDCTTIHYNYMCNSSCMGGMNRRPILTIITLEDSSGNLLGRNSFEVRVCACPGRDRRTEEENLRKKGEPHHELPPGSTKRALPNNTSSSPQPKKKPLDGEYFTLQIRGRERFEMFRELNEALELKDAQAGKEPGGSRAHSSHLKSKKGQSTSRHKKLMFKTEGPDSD
Outline: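 NCI-H358 cells pre-induced 24 h with 10 ng/ml doxycycline to express N-terminal eGFP-delta133p53alpha, then dosed 24 h at 37C without doxycycline; fixed, Hoechst-stained, GFP intensity by laser scanning cytometry, normalized to DMSO (0%) and 57.5 uM 5-azacytidine (100%).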

[2] = BET inhibitor-based combinations targeting novel dependencies in MECOM-rearranged (r) AML: SET-2 cell line (AID 2202231); details: SET-2 AML cells viability, CellTiter-Glo luminescence, 48 h; viability: active compounds read low, concentration not given here; note: nearly all actives have a fitted effect of over 35% in size; note: potency is the fitted concentration of half-maximal effect;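 for viability: plate controls were DMSO treated cells for no effect and wells without cells for full effect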
Outline: (§1)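 Here, 11-point titrations of each agent were applied to 500 seeded cells and incubated 48 hr; CellTiter-Glo signal, scaled against DMSO and empty wells, was integrated as AUC, then Z-scored within the individual line.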

[3] = BET inhibitor-based combinations targeting novel dependencies in MECOM-rearranged (r) AML: OCI-AML3 cell line (AID 2202232); details: Potency: OCI-AML3 viability; note: nearly all actives have a fitted effect of over 35% in size; note: potency is the fitted concentration of half-maximal effect
Outline: as §1

[4] = BET inhibitor-based combinations targeting novel dependencies in MECOM-rearranged (r) AML: MV-4-11 cell line (AID 2202233); note: nearly all actives have a fitted effect of over 45% in size; note: potency is the fitted concentration of half-maximal effect
Outline: (§2)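 Normalized to DMSO and empty-well controls, the luminescence data from CellTiter-Glo after 48 hr drug exposure were fitted across 11 concentrations. Reported metrics are area under the dose-response curve and its Z-transformed form.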

[5] = BET inhibitor-based combinations targeting novel dependencies in MECOM-rearranged (r) AML: HNT-34 cell line (AID 2202234); note: nearly all actives have a fitted effect of over 35% in size; note: potency is the fitted concentration of half-maximal effect
Outline: as §2

[6] = BET inhibitor-based combinations targeting novel dependencies in MECOM-rearranged (r) AML: UCSD-AML1 cell line (AID 2202235); note: nearly all actives have a fitted effect of over 40% in size; note: potency is the fitted concentration of half-maximal effect
Outline: as §2

[7] = BET inhibitor-based combinations targeting novel dependencies in MECOM-rearranged (r) AML: AML-191 cell line (AID 2202236; note: nearly all actives have a fitted effect of over 35% in size; note: potency is the fitted concentration of half-maximal effect)
Outline: as §1

[8] = BET inhibitor-based combinations targeting novel dependencies in MECOM-rearranged (r) AML: AML-194 cell line (AID 2202237; note: nearly all actives have a fitted effect of over 40% in size; note: potency is the fitted concentration of half-maximal effect)
Outline: as §1

[9] = biological target: Retinaldehyde dehydrogenase 3 (Homo sapiens) (UniProt P47895); test: qHTS for Inhibitors of the Aldehyde Dehydrogenase Family (ALDH1A3) Primary screen (AID 2061315);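 note: plate controls were DMSO vehicle for no effect and reference inhibitor for full effect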

| Compound | activation [1] [%] | viability [2] [%] | Potency [2] | Potency [3] | Potency [4] | Potency [5] | Potency [6] | Potency [7] | Potency [8] | Potency [1] | Potency [9] |
| --- | --- | --- | --- | --- | --- | --- | --- | --- | --- | --- | --- |
| OCCC#Cc1nc(-c2ccc(F)cc2)c(-c2ccncc2)n1CCCc1ccccc1 | 17.2 | 100 |  |  |  |  |  |  |  |  |  |
| COc1cc([C@H]2Oc3cc([C@H]4Oc5cc(O)cc(O)c5C(=O)[C@@H]4O)ccc3O[C@@H]2CO)ccc1O | -20.1 | 119 |  |  |  |  |  |  |  |  |  |
| N=c1ccn2c(n1)O[C@H]1[C@@H](O)[C@@H](CO)O[C@H]12 | 18.1 |  | 1.05 µM (active) | 5.25 µM (active) | 1.32 µM (active) | 0.235 µM (active) | 0.0833 µM (active) | 0.235 µM (active) | 0.118 µM (active) |  |  |
| CC1(C)O[C@@H]2C[C@H]3[C@@H]4CCC5=CC(=O)C=C[C@]5(C)[C@@]4(F)[C@@H](O)C[C@]3(C)[C@]2(C(=O)CO)O1 | -9.6 | 115 |  | inactive | inactive | inactive | inactive |  |  |  |  |
| COc1ccc2nc3cc(Cl)ccc3c(Nc3cc(CN4CCCC4)c(O)c(CN4CCCC4)c3)c2n1 | 55.3 |  | 7.42 µM (active) | 7.42 µM (active) | 4.68 µM (active) | 11.8 µM (active) | 8.33 µM (active) |  |  |  |  |
| CN(c1ncccc1CNc1nc(Nc2ccc3c(c2)CC(=O)N3)ncc1C(F)(F)F)S(C)(=O)=O |  |  | 6.61 µM (active) | 6.61 µM (active) | 0.833 µM (active) | 5.25 µM (active) | 5.9 µM (active) | 4.68 µM (active) |  | 24.3 µM (active) |  |
| Cc1cc(Nc2ncc3c(n2)N(C)C(=O)N(c2cc(NC(=O)c4cccc(C(F)(F)F)c4)ccc2C)C3)n(C)n1 |  |  | 0.833 µM (active) | 0.296 µM (active) | 0.0372 µM (active) | 0.0263 µM (active) | 0.417 µM (active) | 0.235 µM (active) |  | 0.432 µM (active) |  |
| NC[C@H]1O[C@H](O[C@@H]2[C@@H](O)[C@@H](O[C@H]3O[C@H](CO)[C@@H](O)[C@H](N)[C@@H]3O)[C@H](N)C[C@@H]2N)[C@H](O)[C@@H](O)[C@H]1O | 5.09 | 111 |  | inactive | inactive | inactive | inactive | inactive | inactive |  |  |
| CCOc1cc(C(C)(C)C)ccc1C1=N[C@@](C)(c2ccc(Cl)cc2)[C@@](C)(c2ccc(Cl)cc2)N1C(=O)N1CCN(CC(=O)N2CCOCC2)CC1 | 35.5 |  |  | 11.5 µM (active) | 1.63 µM (active) |  | 4.09 µM (active) | 7.28 µM (active) | 9.17 µM (active) |  | inactive |
